# The list is not random: actives were taken first. Their share in the collection is about 3.7%.
# V-ATPase pHluor: alters yeast V-ATPase proton transport; S. cerevisiae, pHLuorin cytosolic pH fluorescence; response, % at 10 µM; actives 0.37% (n = 350,000); in the data active means response mostly above about 7.3%, no sharp cut-off; inactive means mostly below about 5.4%; further: actives read high
# tim23-1 inh: tim23-1 yeast growth inhibition; S. cerevisiae tim23-1 growth, BacTiter-Glo luminescence, 24 h; inhibition, % at 20 µM; actives 1.3% (n = 330,000); AID 463212;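 active means growth inhibition of the mutant yeast at or above 50%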;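 further: temperature-sensitive mutant grown at 25 °C; plate controls were DMSO-treated mutant yeast for no effect and medium wells lacking yeast for full effect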
# TIM10 inh: inhibits growth of TIM10 yeast strain | S. cerevisiae TIM10 strain growth, BacTiter-Glo luminescence, 24 h | inhibition, % at 10 µM | actives 1.4% (n = 330,000);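 active means inhibition of 40% or more at the single tested concentration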;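 further: wild-type TIM10 isogenic control strain grown at permissive 25 °C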
# tim10-1 inh: tim10-1 yeast growth inhibition; S. cerevisiae tim10-1 ts strain growth, BacTiter-Glo, 24 h; inhibition, % at 20 µM; actives 2.2% (n = 330,000); AID 463190;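 active means inhibition of at least 40%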;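 further: mutant grown at 25 °C; 0% = DMSO wells with yeast and 100% = wells holding no yeast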
# PfHsp90 set2: reduces growth (ATP signal) of yeast expressing P. falciparum Hsp90 | AID 504621 | inhibition, % at 9.4 µM | actives 0.32% (n = 310,000) | S. cerevisiae expressing PfHsp90, BacTiter-Glo ATP, 48 h; yeast lacking PDR1 and PDR3 efflux regulators;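 active means every replicate shows inhibition above about 80%, whatever the replicate mean, limit read from the data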;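 further: 0% = DMSO neutral controls and 100% = 20 µM radicicol positive controls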
# tim10-1 conf: tim10-1 yeast growth inhibition, confirmed | AID 463213 | inhibition, % at 20 µM | S. cerevisiae tim10-1 ts strain growth, BacTiter-Glo, 24 h | actives 56% (n = 7,400) | shares compounds with tim10-1 inh;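 active means inhibition of yeast growth at or above a set limit in either of two repeat tests at 20 µM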;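 further: tim10-1 mutant grown at permissive 25 °C to find synthetic lethal compounds; 0% = DMSO yeast wells and 100% = medium wells without yeast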
# * = called active by the depositor; nt = no result shown.
SMILES,V-ATPase pHluor,tim23-1 inh,TIM10 inh,tim10-1 inh,PfHsp90 set2,tim10-1 conf
CCOC(=O)C(Sc1cc(-c2ccccc2)nc2ncnn12)C(C)=O (stereo unspecified),3,15,11,41*,-6,30*
COc1cc(C(=O)N2CCN(Cc3ccccc3C(F)(F)F)CC2)cc(OC)c1OC,11,27,24,43*,-2,24
Cc1ccc(-c2cc([C@H]3[C@@H]4C=CCC[C@@]4(C)C(=O)N3Cc3ccccc3)ccc2F)cc1,3,13,13,24,-1,nt
Cc1c(C(=O)NCC2COc3ccccc3O2)oc2ccc(S(=O)(=O)N3CCOCC3)cc12 (stereo unspecified),1,17,27,42*,nt,21
Cc1onc(-c2ccccc2Cl)c1C(=O)O/N=C(\N)c1cccc([N+](=O)[O-])c1,-1,nt,nt,nt,nt,nt
O=C(O)c1cc(-c2ccc3c(c2)OCCO3)n[nH]1,-5,1,-5,-5,7,nt
COc1ccc2ccccc2c1/C=N\NC(=O)c1cccnc1,1,6,-1,-2,nt,nt
Cc1cccc(NC(=O)CSc2nc3nc4c(cc3c(=O)n2-c2ccccc2)CCCC4)c1,0,17,15,29,-18,nt
N#CCCN(C(=O)COC(=O)c1cc(S(=O)(=O)N2CCOCC2)ccc1Cl)c1ccc(F)cc1,-2,-17,4,-12,18,nt
COc1ccc(/C=N/n2c(=S)n(C)c3ccccc32)cc1OC,-4,41,37,43*,-6,30*
CCS(=O)(=O)c1ncc(Cl)c(C(=O)Nc2ccc(S(=O)(=O)N3CCC(C)CC3)cc2)n1,-2,40,-14,42*,-17,-34
O=C(O)CC/C(=N\Nc1ccc(Cl)cc1)c1cccs1,0,36,10,41*,19,14
CSc1nsc(/C=C/Nc2ccc(F)cc2)c1C#N,-2,34,21,29,-4,nt
CC12CCC(C(=O)N3CCN(C(c4ccccc4)c4ccccc4)CC3)(OC1=O)C2(C)C (stereo unspecified),-1,34,28,41*,27,15
CCOc1ccccc1NC(=O)c1csc(C)c1C,-3,22,6,18,15,nt
COc1ccc(NC(=O)COC(=O)c2cc(Cl)ccc2O)cc1S(=O)(=O)N1CCCCC1,-3,0,-11,-9,-4,nt
COc1ccccc1/C=C/C(=O)c1ccc(Cl)cc1,5,26,33,32,2,nt
CN(C)C(=O)N1CCN(S(=O)(=O)c2ccc3ccccc3c2)CC1,-2,16,1,4,-9,nt
CC1CCCN(S(=O)(=O)c2ccc(C(=O)Nc3nnc(-c4ccccc4Cl)o3)cc2)C1 (stereo unspecified),0,-5,22,42*,-9,7
COc1ccc(C(=O)N2CCCC(CO)(Cc3ccccc3C)C2)o1 (stereo unspecified),7,19,9,48*,-9,25
CCOc1ccc(S(=O)(=O)N2CCN(CC(O)COc3cccc([N+](=O)[O-])c3)CC2)cc1 (stereo unspecified),-7,19,28,44*,-1,8
COc1ccc(S(=O)(=O)N2CCCC(C(=O)NCc3ccco3)C2)cc1OC (stereo unspecified),-2,1,-8,10,13,nt
Cc1ccc(Cl)cc1NC(=O)COC(=O)C1CCCC1,-3,14,-3,12,31,nt
CC(=O)Nc1sc(N/N=C/c2ccc(O)cc2)nc1-c1ccc(C)cc1,0,14,30,3,22,nt
CC(C)(C)c1ccc(OCC(=O)NN2Cc3ccccc3C2=N)cc1,5,-16,7,-11,-13,nt
SMILES,V-ATPase pHluor,tim23-1 inh,TIM10 inh,tim10-1 inh,PfHsp90 set2,tim10-1 conf
C=CC(C)(C)c1c(O)c(CC=C(C)C)c(O)c2c(=O)c3ccc(O)c(O)c3oc12,2,43,-1,44*,105*,29*
Cc1ccc(-n2ncc3c(NCc4cccnc4)ncnc32)cc1C,1,11,24,43*,-3,-10
C[C@@]12C(=O)N(c3ccc(F)cc3)C(=O)N1[C@@H]1c3ccccc3OC[C@@H]1[C@H]2c1ccccc1,-22,34,19,26,-12,nt
COc1ccccc1C/C(N)=N/OC(=O)COc1ccccc1C,2,34,39,41*,-19,40*
COc1ccc(-c2cc(-c3cc(F)ccc3O)[nH]n2)cc1OC,2,25,38,40,nt,14
Cc1ccc(F)c([C@H]2C3C=CCC(c4ccccc4)C3C(=O)N2Cc2ccccc2)c1 (stereo partly specified),-5,6,4,44*,14,31*
COCCN(C(=O)c1csnn1)C(C(=O)NC1CCCC1)c1ccccc1F (stereo unspecified),1,12,3,-7,20,nt
COc1ccc(CCNC(=O)NC23CC4CC(CC(C4)C2)C3)cc1,5,38,24,45*,-37,35*
O=C(/C=C\c1ccco1)Nc1ccc(N2CCN(C(=O)c3ccccc3)CC2)cc1,3,41,18,42*,-2,32*
CCOC(=O)c1ccc(NC(=S)NCCc2ccccc2)cc1,2,46,36,41*,-21,20
Cc1[nH]c2ccccc2c1C(=O)CSc1nnc(C2CC2)o1,-2,4,14,7,4,nt
CC(C)c1ccc(S(=O)(=O)Nc2ccc(SC(F)F)cc2)cc1,0,43,26,50*,-38,28*
CCC(C)c1ccc(NC(=O)CC(C)=O)cc1 (stereo unspecified),9,19,6,42*,1,24
COc1ccc2cc3cc(C(=O)N4CCCC(C)C4)oc3nc2c1 (stereo unspecified),2,44,22,45*,4,13
Cc1nnc(-c2ccccc2)c(=O)n1/N=C/c1c(O)ccc2ccccc12,4,32,37,49*,-1,19
CCn1c(=O)c(C(=O)NNC(=O)c2cccc(Cl)c2)c(O)c2ccccc21,4,11,4,46*,-11,51*
O=C(Nc1ccc(Cl)c(Cl)c1)OCc1cnc(Cl)s1,2,19,-1,19,nt,nt
Cc1ccc(C(=O)NNS(=O)(=O)c2ccc(F)cc2)cc1,4,-3,-1,-11,-3,nt
COc1ccc(OC)c(S(=O)(=O)NCC(c2ccco2)S(=O)(=O)c2ccccc2)c1 (stereo unspecified),-1,11,3,43*,nt,38*
O=C(C1CC1)N1CCc2cc(S(=O)(=O)NCC3COc4ccccc4O3)ccc21 (stereo unspecified),-8,27,32,46*,-14,26
C=CCc1c(C)nc(SC)nc1Nc1ccccc1,-5,35,20,44*,nt,27
CCCn1c(SC(C)C(=O)NCC2CCCO2)nc2sc3c(c2c1=O)CCC3 (stereo unspecified),2,16,3,17,7,nt
O/N=C(\c1ccc(Cl)cc1Cl)c1ncc(C(F)(F)F)cc1Cl,nt,27,39,40,5,50*
O=S(c1ccccc1O)S(=O)c1ccccc1O (stereo unspecified),5,nt,nt,nt,30,nt
COCCNC(=O)c1cc2c(s1)-c1ccc(Cl)cc1SC2,1,33,10,42*,2,41*
O=C(CCl)c1cc2c3c(c1)CC(=O)N3CCC2,3,48,21,3,-19,nt
CC(=O)c1ccc(NC(=O)CN(c2c(C)cccc2C)S(C)(=O)=O)cc1,-1,0,0,0,-15,nt

# Compound activity from PubChem BioAssay.
